In the supplement of paper PMC10849652:
Of roughly 7,900 targets only a part is listed; those with a hit were picked by preference. About 0.6% of all pairs of compound and target were hits. A number with no mark means an inactive call.

How the values were obtained:
Test in all cases: log2 fold change, soluble protein after heating vs DMSO (PISA); higher = thermal stabilisation; K562 cells, 10 uM, 30 min; active = over 0.2 and 3.5 SD of the protein, either way, in both replicates (recomputed)
[1] = compound: Cc1ccc(NC(=O)c2ccc(CN3CC[C@H](N(C)C)C3)c(C(F)(F)F)c2)cc1Nc1nccc(-c2cncnc2)n1 [bafetinib]
Procedure, shortened: (§1)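 K562 cells at 2×10^6 cells/mL were treated for 30 min with 10 μM compound, and aliquots were heated for 3 min over 48°C-58°C before pooling. Extraction used PBS with 0.5% NP-40 at 4°C, and soluble protein was the supernatant after 21,000xg for 90 min, measured by TMTpro 16plex LC-MS/MS with channel sums equalised. Thermal stability values, relative to control samples and from duplicates, are log2 fold changes.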

[2] = compound: Cc1cccc(CC(=O)N2CCc3c2ccc(-c2cn(C)c4ncnc(N)c24)c3F)n1
Procedure, shortened: as §1

[3] = compound: Cc1cn(-c2cc(NC(=O)c3ccc(C)c(Nc4nccc(-c5cccnc5)n4)c3)cc(C(F)(F)F)c2)cn1 [nilotinib]
Procedure, shortened: as §1

[4] = compound: Cc1nc(Nc2n[nH]c3c2CN(C(=O)N[C@H](CN(C)C)c2ccccc2)C3(C)C)c2sccc2n1
Procedure, shortened: as §1

[5] = compound: Cc1nc(Nc2ncc(C(=O)Nc3c(C)cccc3Cl)s2)cc(N2CCN(CCO)CC2)n1 [dasatinib]
Procedure, shortened: as §1

[6] = compound: Cc1ncc(-c2ccnc(Nc3ccc(S(C)(=O)=O)cc3)n2)n1C(C)C
Procedure, shortened: as §1

[7] = compound: Cn1cc(-c2ccc3c(c2)CCN3C(=O)Cc2cccc(C(F)(F)F)c2)c2c(N)ncnc21
Procedure, shortened: as §1

[8] = compound: Cn1cc(-c2ccc3nnc(C(F)(F)c4ccc5ncccc5c4)n3n2)cn1
Procedure, shortened: as §1

[9] = compound: Cn1cncc1[C@@](N)(c1ccc(Cl)cc1)c1ccc2c(c1)c(-c1cccc(Cl)c1)cc(=O)n2C [tipifarnib]
Procedure, shortened: as §1

[10] = compound: FC(F)(F)c1ccc(/C=C/c2nc(COc3ccc(CCCCn4ccnn4)cc3)co2)cc1 [mubritinib]
Procedure, shortened: as §1

[11] = compound: NC(=O)Nc1cc(-c2cccc(F)c2)sc1C(=O)N[C@H]1CCCNC1
Procedure, shortened: as §1

[12] = compound: NC(=O)c1cnc(N[C@@H]2CCCC[C@@H]2N)nc1Nc1cccc(-n2nccn2)c1
Procedure, shortened: as §1

[13] = compound: NC1(c2ccc(-c3nc4ccn5c(=O)[nH]nc5c4cc3-c3ccccc3)cc2)CCC1
Procedure, shortened: as §1

[14] = compound: NCC(=O)Nc1ccc(-n2nc(C(F)(F)F)cc2-c2ccc3c(ccc4ccccc43)c2)cc1
Procedure, shortened: as §1

[15] = compound: Nc1ccccc1NC(=O)c1ccc(CNC(=O)OCc2cccnc2)cc1 [entinostat]
Procedure, shortened: as §1

[16] = compound: O=C(CCCCCCC(=O)Nc1ccccc1)NO [vorinostat]
Procedure, shortened: as §1

[17] = compound: O=C(CCCCCCNC(=O)c1cnc(N(c2ccccc2)c2ccccc2Cl)nc1)NO [citarinostat]
Procedure, shortened: as §1

[18] = compound: O=C(O)c1ccc2c(c1)nc(Nc1cccc(Cl)c1)c1ccncc12 [silmitasertib]
Procedure, shortened: as §1

[19] = compound: O=C1NC(=O)C(c2cnc3ccccn23)=C1c1cn2c3c(cc(F)cc13)CN(C(=O)N1CCCCC1)CC2
Procedure, shortened: as §1

[20] = compound: c1cc(OCCN2CCCCC2)cc(-c2n[nH]c3ccc(-c4nnc[nH]4)cc23)c1
Procedure, shortened: as §1

Sequence of UniProt Q9Y5Y5 (Q9Y5Y5 whole entry, looked up): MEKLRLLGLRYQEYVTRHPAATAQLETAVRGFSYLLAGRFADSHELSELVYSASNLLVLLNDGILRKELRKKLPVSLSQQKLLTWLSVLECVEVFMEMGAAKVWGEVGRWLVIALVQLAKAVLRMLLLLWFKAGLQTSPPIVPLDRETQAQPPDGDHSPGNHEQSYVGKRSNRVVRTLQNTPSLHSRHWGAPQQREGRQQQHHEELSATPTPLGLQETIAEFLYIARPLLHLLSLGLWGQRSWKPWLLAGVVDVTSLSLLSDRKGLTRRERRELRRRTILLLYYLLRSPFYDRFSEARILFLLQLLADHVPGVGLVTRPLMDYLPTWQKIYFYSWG
Sequence of UniProt P46019 (P46019 whole entry, looked up): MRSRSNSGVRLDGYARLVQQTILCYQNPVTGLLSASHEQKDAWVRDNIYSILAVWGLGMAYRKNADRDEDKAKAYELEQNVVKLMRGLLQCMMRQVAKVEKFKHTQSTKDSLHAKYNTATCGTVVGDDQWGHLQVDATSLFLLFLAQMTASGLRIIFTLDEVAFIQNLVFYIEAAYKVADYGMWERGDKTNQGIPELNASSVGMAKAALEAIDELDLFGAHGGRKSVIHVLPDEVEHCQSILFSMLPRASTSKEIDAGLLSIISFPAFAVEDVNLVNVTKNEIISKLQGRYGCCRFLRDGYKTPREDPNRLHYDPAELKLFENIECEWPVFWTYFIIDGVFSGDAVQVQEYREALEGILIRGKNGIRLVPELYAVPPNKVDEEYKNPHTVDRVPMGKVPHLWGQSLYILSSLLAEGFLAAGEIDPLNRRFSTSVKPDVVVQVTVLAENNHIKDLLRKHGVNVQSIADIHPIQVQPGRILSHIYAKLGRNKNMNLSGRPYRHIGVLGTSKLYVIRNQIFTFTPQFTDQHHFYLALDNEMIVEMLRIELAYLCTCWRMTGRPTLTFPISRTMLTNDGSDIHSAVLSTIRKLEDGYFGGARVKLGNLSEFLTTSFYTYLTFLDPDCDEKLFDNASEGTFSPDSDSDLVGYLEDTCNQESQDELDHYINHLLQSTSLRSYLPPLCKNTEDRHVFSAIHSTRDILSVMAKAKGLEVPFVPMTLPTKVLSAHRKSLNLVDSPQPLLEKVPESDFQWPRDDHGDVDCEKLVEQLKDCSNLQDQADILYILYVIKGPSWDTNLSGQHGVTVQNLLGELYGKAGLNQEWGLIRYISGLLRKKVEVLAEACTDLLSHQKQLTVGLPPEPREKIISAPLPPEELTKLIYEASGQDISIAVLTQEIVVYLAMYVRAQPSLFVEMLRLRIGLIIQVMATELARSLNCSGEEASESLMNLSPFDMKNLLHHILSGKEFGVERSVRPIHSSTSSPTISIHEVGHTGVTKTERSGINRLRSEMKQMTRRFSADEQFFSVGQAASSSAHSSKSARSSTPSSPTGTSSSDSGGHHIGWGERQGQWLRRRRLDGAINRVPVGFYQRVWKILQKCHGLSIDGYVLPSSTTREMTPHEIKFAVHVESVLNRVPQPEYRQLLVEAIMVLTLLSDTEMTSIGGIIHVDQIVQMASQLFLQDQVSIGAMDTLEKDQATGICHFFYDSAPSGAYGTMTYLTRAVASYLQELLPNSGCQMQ
Sequence of UniProt Q6L8Q7 (Q6L8Q7 whole entry, looked up): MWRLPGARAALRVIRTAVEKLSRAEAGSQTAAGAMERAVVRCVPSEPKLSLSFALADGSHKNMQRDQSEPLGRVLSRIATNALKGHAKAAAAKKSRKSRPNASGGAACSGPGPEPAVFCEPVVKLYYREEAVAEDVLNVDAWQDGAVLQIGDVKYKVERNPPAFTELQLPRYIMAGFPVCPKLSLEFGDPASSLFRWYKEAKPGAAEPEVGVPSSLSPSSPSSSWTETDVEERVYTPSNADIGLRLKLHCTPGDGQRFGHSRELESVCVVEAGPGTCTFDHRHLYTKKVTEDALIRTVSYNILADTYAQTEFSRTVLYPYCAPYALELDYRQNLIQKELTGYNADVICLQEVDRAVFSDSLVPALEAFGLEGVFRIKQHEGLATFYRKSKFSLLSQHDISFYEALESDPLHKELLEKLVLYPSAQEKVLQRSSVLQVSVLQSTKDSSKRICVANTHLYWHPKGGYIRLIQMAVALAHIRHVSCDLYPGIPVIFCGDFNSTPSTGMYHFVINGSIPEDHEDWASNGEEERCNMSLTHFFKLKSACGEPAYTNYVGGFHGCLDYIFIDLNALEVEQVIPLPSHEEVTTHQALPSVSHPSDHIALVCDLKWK
Sequence of UniProt Q9UPN7 (Q9UPN7 whole entry, looked up): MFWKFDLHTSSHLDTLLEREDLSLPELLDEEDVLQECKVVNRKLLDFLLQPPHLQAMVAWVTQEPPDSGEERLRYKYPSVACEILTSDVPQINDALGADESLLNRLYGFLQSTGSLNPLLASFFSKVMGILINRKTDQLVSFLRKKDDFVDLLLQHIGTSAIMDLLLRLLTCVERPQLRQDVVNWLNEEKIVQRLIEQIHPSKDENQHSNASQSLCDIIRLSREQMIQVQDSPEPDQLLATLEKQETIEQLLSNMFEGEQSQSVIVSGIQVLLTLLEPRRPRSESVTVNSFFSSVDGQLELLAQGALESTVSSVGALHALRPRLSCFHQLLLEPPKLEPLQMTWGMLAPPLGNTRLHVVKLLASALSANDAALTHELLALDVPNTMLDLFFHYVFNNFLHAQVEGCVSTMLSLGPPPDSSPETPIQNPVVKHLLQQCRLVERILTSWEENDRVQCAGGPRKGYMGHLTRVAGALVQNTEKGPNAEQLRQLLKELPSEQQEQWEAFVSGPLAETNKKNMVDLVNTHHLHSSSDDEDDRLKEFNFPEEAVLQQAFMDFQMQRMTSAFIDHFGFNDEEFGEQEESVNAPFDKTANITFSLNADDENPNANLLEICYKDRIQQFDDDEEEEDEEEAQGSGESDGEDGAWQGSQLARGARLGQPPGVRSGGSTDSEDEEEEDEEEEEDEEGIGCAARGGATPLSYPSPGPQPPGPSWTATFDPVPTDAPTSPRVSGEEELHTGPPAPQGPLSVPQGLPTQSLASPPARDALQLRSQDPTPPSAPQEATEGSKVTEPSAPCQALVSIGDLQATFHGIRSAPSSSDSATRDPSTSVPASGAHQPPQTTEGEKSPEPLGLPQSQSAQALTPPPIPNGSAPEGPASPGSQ
Sequence of UniProt Q13131 (Q13131 whole entry, looked up): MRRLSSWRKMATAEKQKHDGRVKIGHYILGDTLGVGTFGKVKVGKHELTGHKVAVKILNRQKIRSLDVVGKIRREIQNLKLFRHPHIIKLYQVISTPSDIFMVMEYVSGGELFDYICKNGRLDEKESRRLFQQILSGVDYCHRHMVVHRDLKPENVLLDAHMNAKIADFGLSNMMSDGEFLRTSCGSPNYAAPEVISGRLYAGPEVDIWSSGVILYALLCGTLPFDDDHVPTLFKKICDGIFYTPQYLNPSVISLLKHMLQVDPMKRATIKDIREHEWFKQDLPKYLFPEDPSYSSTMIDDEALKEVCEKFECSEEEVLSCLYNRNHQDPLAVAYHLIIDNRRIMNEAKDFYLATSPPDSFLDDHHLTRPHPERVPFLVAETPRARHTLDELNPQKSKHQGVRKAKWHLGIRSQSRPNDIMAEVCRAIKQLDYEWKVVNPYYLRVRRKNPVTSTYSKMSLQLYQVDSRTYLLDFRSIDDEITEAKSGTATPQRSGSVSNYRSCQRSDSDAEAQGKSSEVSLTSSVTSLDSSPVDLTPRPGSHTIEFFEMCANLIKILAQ
Sequence of UniProt Q16512 (Q16512 whole entry, looked up): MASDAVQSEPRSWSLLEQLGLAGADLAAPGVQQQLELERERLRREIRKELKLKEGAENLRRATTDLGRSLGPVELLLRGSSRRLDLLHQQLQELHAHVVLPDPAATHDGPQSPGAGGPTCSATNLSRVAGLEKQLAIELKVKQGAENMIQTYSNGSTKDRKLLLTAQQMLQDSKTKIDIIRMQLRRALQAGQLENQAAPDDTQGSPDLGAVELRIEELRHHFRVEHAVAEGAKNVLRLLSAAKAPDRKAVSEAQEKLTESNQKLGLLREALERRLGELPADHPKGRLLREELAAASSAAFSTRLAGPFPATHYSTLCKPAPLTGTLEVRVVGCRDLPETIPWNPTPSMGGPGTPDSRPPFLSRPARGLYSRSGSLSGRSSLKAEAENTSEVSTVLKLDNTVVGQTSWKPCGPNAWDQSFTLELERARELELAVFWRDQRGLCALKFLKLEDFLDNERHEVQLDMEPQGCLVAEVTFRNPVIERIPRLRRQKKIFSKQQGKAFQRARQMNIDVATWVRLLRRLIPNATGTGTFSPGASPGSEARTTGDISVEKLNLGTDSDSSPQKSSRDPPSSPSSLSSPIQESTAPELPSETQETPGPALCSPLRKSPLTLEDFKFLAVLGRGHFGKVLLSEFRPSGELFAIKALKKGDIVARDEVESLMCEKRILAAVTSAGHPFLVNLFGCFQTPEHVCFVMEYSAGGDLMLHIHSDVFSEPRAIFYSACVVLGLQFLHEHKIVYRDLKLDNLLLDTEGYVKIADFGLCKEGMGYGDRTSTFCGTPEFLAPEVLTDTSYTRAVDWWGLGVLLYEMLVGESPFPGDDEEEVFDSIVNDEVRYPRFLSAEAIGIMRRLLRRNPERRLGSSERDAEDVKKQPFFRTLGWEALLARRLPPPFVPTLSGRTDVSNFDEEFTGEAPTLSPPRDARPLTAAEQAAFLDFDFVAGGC
Sequence of UniProt Q9BRP1 (Q9BRP1 whole entry, looked up): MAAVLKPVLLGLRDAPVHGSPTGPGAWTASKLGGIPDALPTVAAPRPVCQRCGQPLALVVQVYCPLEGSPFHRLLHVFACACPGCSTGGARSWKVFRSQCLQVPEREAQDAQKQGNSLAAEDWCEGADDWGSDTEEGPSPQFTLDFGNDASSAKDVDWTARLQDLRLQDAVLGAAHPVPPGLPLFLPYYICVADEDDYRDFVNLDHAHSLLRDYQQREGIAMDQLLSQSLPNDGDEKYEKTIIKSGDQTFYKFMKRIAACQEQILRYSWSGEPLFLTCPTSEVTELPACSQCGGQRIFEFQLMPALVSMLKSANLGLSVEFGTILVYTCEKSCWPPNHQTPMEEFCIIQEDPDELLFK

Row | Target | log2 fold change [1] | log2 fold change [2] | log2 fold change [3] | log2 fold change [4] | log2 fold change [5] | log2 fold change [6] | log2 fold change [7] | log2 fold change [8] | log2 fold change [9] | log2 fold change [10] | log2 fold change [11] | log2 fold change [12] | log2 fold change [13] | log2 fold change [14] | log2 fold change [15] | log2 fold change [16] | log2 fold change [17] | log2 fold change [18] | log2 fold change [19] | log2 fold change [20]
1 | PPP6R1 (UniProt Q9UPN7) | -0.024 | 0.022 | 0.003 | -0.031 | -0.02 | -0.008 | 0.003 | 0.02 | 0.01 | 0.043 | 0.023 | -0.066 | -0.09 | 0.011 | -0.018 | 0.023 | 0.054 | 0.013 | -0.055 | -0.05
2 | PDE12 (UniProt Q6L8Q7) | -0.013 | 0.002 | -0.004 | 0.017 | -0.061 | -0.006 | 0.067 | 0.066 | -0.078 | 0.066 | -0.036 | 0.07 | -0.069 | -0.008 | 0.017 | -0.003 | 0.044 | -0.014 | -0.089 | 0.047
3 | PCNT (UniProt O95613) | -0.227 | -0.324 | -0.117 | 0.045 | 0.085 | -0.002 | -0.076 | 0.107 | 0.127 | -0.004 | -0.341 | -0.277 | -0.106 | -0.294 | -0.129 | -0.137 | -0.076 | 0.11 | -0.142 | -0.233
4 | PRKAA1 isoform 2 (UniProt Q13131) | -0.096 | 0.035 | -0.029 | -0.206 (active) | -0.069 | -0.011 | 0.082 | 0.028 | -0.012 | -0.012 | -0.141 | -0.009 | -0.049 | -0.007 | 0.002 | 0.052 | 0.044 | -0.006 | -0.007 | -0.056
5 | PHKA2 (UniProt P46019) | -0.107 | -0.037 | -0.239 | 0.119 | -0.07 | -0.157 | 0.033 | -0.051 | -0.055 | 0.082 | 0.013 | -0.112 | -0.157 | 0.005 | 0.13 | 0.04 | -0.046 | 0.001 | -0.013 | 0.065
6 | PDCD2L (UniProt Q9BRP1) | 0.026 | 0.077 | -0.137 | 0.035 | -0.122 | -0.062 | -0.022 | 0.015 | -0.13 | 0.018 | 0.058 | 1.21 (active) | -0.018 | -0.101 | 0.036 | 0.023 | 0.06 | 0 | -0.092 | -0.001
7 | PEX16 isoform 2 (UniProt Q9Y5Y5) | -0.202 | 0.016 | -0.067 | 0.006 | 0.004 | -0.006 | 0.079 | 0.079 | -0.067 | 0.174 | 0.061 | -0.052 | -0.171 | -0.031 | 0.022 | 0.115 | 0.081 | -0.025 | 0.033 | -0.051
8 | PKN1 isoform 2 (UniProt Q16512) | -0.006 | 0.038 | -0.044 | -0.705 (active) | -0.154 | -0.019 | -0.02 | -0.008 | -0.046 | 0.098 | -0.508 (active) | -0.141 | -0.118 | -0.128 | 0.039 | 0.042 | 0.024 | 0.024 | -0.131 | -0.157
